Calls of active or inactive are those of the source. Rule for the calls: active = hit-call score of the fitted dose curve at least 0.9, where 1 is the maximum; inactive = score below 0.9.
Tests used:
Settings in all cases: mRNA level, 48 h; actives raise or lower the signal
[1] = read-out: Cytochrome P450 (CYP24A1), CYP24A1 (gene 1591); test: LTEA_HepaRG_CYP24A1: Life Technologies and Expression Analysis (LTEA) Assay for Cytochrome P450 (CYP24A1) using HepaRG (AID 2283478)
Procedure, shortened: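 mRNA of CYP24A1 quantified by TaqMan qRT-PCR (ACTB/GAPDH/POLR2A normalization) after 48 h chemical exposure of HepaRG cells, top concentration 100 uM, half-log steps, 0.5% DMSO vehicle, duplicates. Curves fitted bidirectionally against DMSO baseline.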

[2] = read-out: cysteine-aspartic acid protease (CASP8), CASP8 (gene 841); test: LTEA_HepaRG_CASP8: Life Technologies and Expression Analysis (LTEA) Assay for cysteine-aspartic acid protease (CASP8) using HepaRG (AID 2283480)
Procedure, shortened: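 Concentration-response in duplicate up to 100 uM (half-log steps, 0.5% DMSO) on differentiated HepaRG cultures for 48 h. Expression change of CASP8 mRNA is determined by TaqMan qRT-PCR with housekeeping-gene normalization.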

[3] = read-out: Cytochrome P450 (CYP2B6), CYP2B6 (gene 1555); test: LTEA_HepaRG_CYP2B6: Life Technologies and Expression Analysis (LTEA) Assay for Cytochrome P450 (CYP2B6) using HepaRG (AID 2283481)
Procedure, shortened: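 CYP2B6 transcript level quantified by qRT-PCR against three housekeeping genes, fitted bidirectionally relative to DMSO. HepaRG cultures received chemicals for 48 h, 8-point half-log series from 100 uM in 0.5% DMSO, duplicate wells, serum-free induction medium.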

[4] = read-out: Cytochrome P450 2C19 (Homo sapiens) (UniProt P33261); test: LTEA_HepaRG_CYP2C19: Life Technologies and Expression Analysis (LTEA) Assay for CYP2C19 using HepaRG (AID 2283482)
Procedure, shortened: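 CYP2C19 transcript levels by qRT-PCR, normalized to three housekeeping genes, in HepaRG cells after 48 h chemical exposure. Eight-point half-log series topping at 100 uM, 0.5% DMSO vehicle. Increases and decreases both fitted against DMSO.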

[5] = read-out: CYP2C9 (gene 1559); test: LTEA_HepaRG_CYP2C9: Life Technologies and Expression Analysis (LTEA) Assay for CYP2C9 using HepaRG (AID 2283484)
Procedure, shortened: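 Eight-point concentration-response (highest 100 uM, half-log dilutions) in HepaRG cells for 48 h; CYP2C9 expression by qRT-PCR normalized to ACTB, GAPDH, POLR2A. Bidirectional fit, DMSO baseline.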

[6] = read-out: CYP2E1 (gene 1571); test: LTEA_HepaRG_CYP2E1: Life Technologies and Expression Analysis (LTEA) Assay for CYP2E1 using HepaRG (AID 2283485)
Procedure, shortened: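 Assay uses 48 h exposure of HepaRG hepatic cells, eight concentrations to 100 uM. Expression of CYP2E1 is quantified by TaqMan qRT-PCR with ACTB, GAPDH and POLR2A normalization; curves fitted in both directions relative to vehicle.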

[7] = read-out: CYP4A11 (gene 1579); test: LTEA_HepaRG_CYP4A11: Life Technologies and Expression Analysis (LTEA) Assay for CYP4A11 using HepaRG (AID 2283486)
Procedure, shortened: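 Readout is CYP4A11 transcript level by qRT-PCR, normalized to three housekeeping genes and fitted bidirectionally against 0.5% DMSO. Human HepaRG cells were treated 48 h, in duplicate, with an 8-point half-log series topping at 100 uM.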

[8] = read-out: CYP2C8 (gene 1558); test: LTEA_HepaRG_CYP2C8: Life Technologies and Expression Analysis (LTEA) Assay for CYP2C8 using HepaRG (AID 2283483)
Procedure, shortened: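 This is a transcriptional endpoint in HepaRG cultures: 48 h exposure, highest concentration 100 uM. CYP2C8 mRNA is quantified by TaqMan qRT-PCR.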

[9] = read-out: Cytochrome P450 3A4 (Homo sapiens) (UniProt P08684); test: LTEA_HepaRG_CYP3A4: Life Technologies and Expression Analysis (LTEA) Assay for CYP3A4 using HepaRG (AID 2283487)
Procedure, shortened: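 In a human hepatic line (HepaRG), duplicate wells were treated 48 h with up to 100 uM chemical in half-log dilutions. Endpoint: CYP3A4 mRNA induction or loss relative to 0.5% DMSO vehicle, by qRT-PCR.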

Measured: AC50

Cytochrome P450 2C19 (Homo sapiens), sequence (P33261 whole entry, looked up): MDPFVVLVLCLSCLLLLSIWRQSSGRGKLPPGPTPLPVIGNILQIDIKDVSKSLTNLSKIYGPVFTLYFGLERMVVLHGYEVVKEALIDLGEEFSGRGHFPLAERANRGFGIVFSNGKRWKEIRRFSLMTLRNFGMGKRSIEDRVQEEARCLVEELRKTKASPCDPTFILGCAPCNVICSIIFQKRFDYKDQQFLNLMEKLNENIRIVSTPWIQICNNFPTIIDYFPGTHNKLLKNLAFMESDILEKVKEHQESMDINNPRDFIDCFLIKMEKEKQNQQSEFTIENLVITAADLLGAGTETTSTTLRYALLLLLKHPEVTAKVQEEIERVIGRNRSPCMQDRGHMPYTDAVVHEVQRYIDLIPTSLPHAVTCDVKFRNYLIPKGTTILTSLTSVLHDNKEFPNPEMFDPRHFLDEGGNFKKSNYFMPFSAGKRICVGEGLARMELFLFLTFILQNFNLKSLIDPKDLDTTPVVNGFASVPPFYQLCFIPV
Cytochrome P450 3A4 (Homo sapiens), sequence (P08684 whole entry, looked up): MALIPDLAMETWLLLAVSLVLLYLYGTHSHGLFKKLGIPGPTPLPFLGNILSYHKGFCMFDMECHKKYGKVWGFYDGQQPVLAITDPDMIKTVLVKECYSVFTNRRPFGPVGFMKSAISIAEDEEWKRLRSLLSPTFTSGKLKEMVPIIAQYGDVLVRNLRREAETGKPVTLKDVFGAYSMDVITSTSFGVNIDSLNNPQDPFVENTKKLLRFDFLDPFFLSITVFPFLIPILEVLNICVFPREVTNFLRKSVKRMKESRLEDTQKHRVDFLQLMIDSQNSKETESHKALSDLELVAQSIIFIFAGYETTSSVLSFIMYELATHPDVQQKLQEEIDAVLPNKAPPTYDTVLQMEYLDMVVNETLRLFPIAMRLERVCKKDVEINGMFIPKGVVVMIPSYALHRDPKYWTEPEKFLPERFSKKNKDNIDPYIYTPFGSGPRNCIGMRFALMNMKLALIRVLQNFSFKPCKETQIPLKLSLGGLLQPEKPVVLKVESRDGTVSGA

O=C1CCCCC1
not listed: [8] | [9]
inactive: all other assays above

CC(COCC(C)OC(=O)c1ccccc1)OC(=O)c1ccccc1 (centres undefined)
inactive: all assays above

O=[Si]=O
active: [3] 0.099 µM
inactive: all other assays above

CCCCC(CC)CO (centres undefined)
inactive: all assays above

CCCCCCCC(=O)OC
active: [8] 12 µM
inactive: all other assays above

Cc1cc(Cc2ccc(N)c(C)c2)ccc1N
active: [3] 0.823 µM | [4] 11.5 µM | [6] 24.6 µM
not listed: [9]
inactive: all other assays above

CN(C)CCCN1c2ccccc2Sc2ccc(Cl)cc21
active: [2] 94.5 µM | [3] 2.21 µM | [6] 13.3 µM | [7] 84.7 µM
inactive: [1] | [8] | [5]

O=NO
inactive: all assays above

O=C1OC(c2ccc(O)cc2)(c2ccc(O)cc2)c2ccccc21
active: [3] 84.7 µM | [4] 76.9 µM | [8] 78.7 µM | [5] 82 µM | [7] 80.1 µM
inactive: [1] | [2] | [6]

CS(=O)(=O)c1ccc([C@@H](C[C@H]2CCC(=O)C2)C(=O)Nc2cnccn2)cc1Cl
inactive: [5] | [6] | [7]
active: [2] 1.2 µM | [4] 1.38 µM | [8] 1.09 µM

CCC(C)N(C)C(=O)c1cc2ccccc2c(-c2ccccc2Cl)n1 (centres undefined)
active: [3] 1.38 µM | [4] 4.31 µM | [8] 1.77 µM | [6] 14.1 µM | [7] 15.4 µM
inactive: [1] | [2] | [5]

S=c1[nH]c2ccccc2s1
inactive: all assays above

CCCCc1nc2cccnc2n1Cc1ccc(-c2ccccc2-c2nnn[nH]2)cc1
active: [3] 10.4 µM | [6] 28.6 µM | [9] 16 µM
inactive: all other assays above

CCCC[C@H]1CN(CC2CCOCC2)C(=O)OC12CCN(C1(C)CCN(C(=O)c3c(C)ncnc3C)CC1)CC2
inactive: all assays above

Cn1cnc2c1c(=O)[nH]c(=O)n2C
inactive: [2]

NC(=Nc1ccccc1)Nc1ccccc1
inactive: all assays above

CCCCCCC(CCCCCCCCCCC(=O)OCC(COC(C)=O)OC(C)=O)OC(C)=O (centres undefined)
inactive: all assays above

C/C=C/c1ccc(OC)cc1
inactive: all assays above

CC1=C(C)S(=O)(=O)CCS1(=O)=O
active: [3] 89 µM | [4] 88 µM | [5] 87.7 µM | [7] 89.5 µM
not listed: [9]
inactive: all other assays above

CC(C)NCC(O)c1ccc(O)c(O)c1 (centres undefined)
inactive: [1] | [2] | [8] | [7]
active: [3] 0.132 µM | [5] 0.175 µM | [6] 0.304 µM

O=C1O[C@H]([C@H](O)CO)C(O)=C1O
inactive: all assays above

CC(=O)[C@@]1(O)CC[C@H]2[C@@H]3CCC4=CC(=O)CC[C@]4(C)[C@H]3CC[C@@]21C
inactive: [2]

CC(=O)OCC(COC(C)=O)OC(C)=O
inactive: all assays above

CC(C)c1cccc(C(C)C)c1
not listed: [1]
inactive: all other assays above

CCN(CC)CCOc1ccc(C(=C(Cl)c2ccccc2)c2ccccc2)cc1
active: [3] 3.32 µM | [5] 80.9 µM | [6] 14.6 µM | [7] 19.3 µM
inactive: all other assays above

CC(N)=O
inactive: all assays above
